Data: ChEMBL document CHEMBL3988442, “University of Dundee, Small-Polar-MMV Screening Library” (2021)
About 13,000 (27%) of roughly 48,000 compounds showed an effect of 50% or more. The list shows a part of the results.

The compounds below were run on Wolbachia pipientis (assay: Anti-Wolbachia Cell-Based Screen). Conditions: 5 µM.
Format: functional
Parameters: scale not given: in the data most compounds retested in dose-response had high values

Row | SMILES | Percent Effect
1 | Cc1nc(-c2cnn(C)c2)sc1C(=O)NCc1ccc(C)n1C | -0.2397%
2 | CS(=O)(=O)N1CCCC(Cc2cncc(-c3ccccc3C(=O)O)n2)C1 (stereo not given) | 106.5%
3 | CCN1CCOCC12CCN(c1ccc(C#N)cc1)CC2.O=C(O)C(F)(F)F | -6.455%
4 | Cn1c(C(N)=O)cc2c1CN(C(=O)C1CC(=O)N(C(C)(C)C)C1)CC2 (stereo not given) | -2.281%
5 | Cn1cnc2c1CCN(c1ccnc(-c3ccccc3)n1)C2 | -10.53%
6 | CCc1nc2n(n1)CCCC2Nc1nc(C(C)C)ns1 (stereo not given) | -21.17%
7 | CC(C)(C)c1ccc2c(c1)CCN2C(=O)c1[nH]c(=O)[nH]c(=O)c1N | 1.564%
8 | Nc1ccnc(N2CCCC(CCc3ccccc3)(C(=O)O)C2)n1 (stereo not given) | -8.777%
9 | CN(C)CC1CSCCCN1C(=O)c1ccc(=O)[nH]c1 (stereo not given) | 13.95%
10 | NC(=O)C1CCN(CCCNC(=O)Nc2nncs2)CC1 | 106.6%
11 | O=C(CCc1ccccc1)N1C[C@@H]2CN(Cc3ccoc3)CCO[C@@H]2C1.O=C(O)C(F)(F)F | 22.25%
12 | CN(C)CC(=O)N1CCC2(CC(=O)N(c3cccc(C#N)c3)C2)C1.O=C(O)C(F)(F)F (stereo not given) | -15.58%
13 | CCOc1cccc(C(=O)N2C[C@H]3CC[C@@H]2CN(C(=O)C2CCC2)C3)c1 | -8.209%
14 | CN(C)C1CC2(CCN(C(=O)NC3CC3)CC2)c2ccccc21.O=C(O)C(F)(F)F (stereo not given) | -41.61%
15 | CCC(CC(=O)Nc1ccc2c(c1)CC(=O)N2)c1ccccc1 (stereo not given) | 3.416%
16 | COc1cc(CNc2ccccc2Cl)ccc1OCC(=O)O | 86.61%
17 | Cc1ncc(CN2CCCC2)c2cc(C(=O)c3ccc(Br)cc3)oc12.Cl | 139.8%
18 | Cc1ccc(NC2CCN(C(=O)CCCn3ccnc3C)CC2)nn1 | 100.9%
19 | CSc1cc2c(cc1NC(=O)N(C)Cc1ccncc1)OCCO2 | -3.541%
20 | CC(CCNC(=O)NCCNc1cnccn1)c1ccccc1 (stereo not given) | 0.7277%
21 | COCc1cc(O)nc(C2CCCN(Cc3cccc(OC)c3)C2)n1 (stereo not given) | 123.8%
22 | Cc1nc2c(c(N3CC=CC3)n1)CCN(Cc1ccoc1)CC2 | 2.971%
23 | CC(NC(=O)NCC1(c2ccc(Cl)cc2)CC1)c1nncn1C (stereo not given) | 123.5%
24 | CC(NCc1ccccn1)c1ccc(N2CCN(C)CC2)c(F)c1 (stereo not given) | -5.411%
25 | CCc1nc(CN2CCCN(C(=O)CC3CCCC3)CC2)cs1 | -10.08%
26 | NCC1CCN(c2nc(C3CCCC3)nc3c2CCNCC3)C1 (stereo not given) | 9.164%
27 | CCc1ccc(C(=O)N2CC[C@](C)(O)C(C)(C)C2)[nH]1 | -18.68%
28 | O=C1CCN(Cc2cnc3c(-c4ccccc4)cnn3c2)CCN1 | 2.207%

Row | SMILES | Percent Effect
29 | COCC1c2nnn(CC3CC3)c2CCN1C(=O)c1cc(C)on1 (stereo not given) | 18.93%
30 | CC(=O)c1ccc(N2CCC(CO)(CCOc3ccccc3)CC2)nc1 | -10.96%
31 | Cc1nc(C)n(CC2CCCCN2c2ncnc3ccsc23)n1 (stereo not given) | 109.8%
32 | COCCC(=O)N1CCC(c2ccc3c(NC(C)C)n[nH]c3n2)C1 (stereo not given) | 74.92%
33 | O=C(NCC1CCCN1CCc1ccccc1)NCC1(O)CCC1 (stereo not given) | 3.682%
34 | Cc1ccc(CC(=O)N2CCC(c3nnc4n3CCC4)CC2)cc1 | -4.36%
35 | O=C1N(c2cccc(Cl)c2)Cc2nc(=O)[nH]n21 | -8.298%
36 | Cn1nccc1-c1ncc2c(c1C(=O)O)CCN(Cc1ccccc1)C2.O=C(O)C(F)(F)F.O=C(O)C(F)(F)F.O=C(O)C(F)(F)F | -10.76%
37 | Cn1cc(C[C@H]2[C@@H](O)CCN2C(=O)c2ccc[nH]2)cn1 | -3.734%
38 | Cn1cccc(NC(=O)N2CCC(COCc3ccccc3)C2)c1=O (stereo not given) | 7.256%
39 | CN1CCN(Cc2nnc(C3CCN(CC4CC4)CC3)n2C)CC1 | -21.66%
40 | CNS(=O)(=O)Cc1ccccc1CNc1ccc(C#N)cn1 | 4.345%
41 | O=C(c1cc(F)ccc1F)C1CCN(C(=O)c2ccccn2)CC1 | 7.01%
42 | CC(Cc1ccco1)NC(=O)Nc1ccc(S(C)(=O)=O)nc1 (stereo not given) | -6.327%
43 | COCC(=O)N1CCN(c2cc(C)nc(C3CCCN3C(C)=O)c2)CC1 (stereo not given) | 105.4%
44 | CC(=O)NCCc1cc(N2CCN(C(C)=O)CC2)nc(C2CC2)n1 | -7.517%
45 | CCCN(C)C(=O)c1cc(Br)cc(S(=O)(=O)N2CCOCC2)c1F | 6.063%
46 | N#Cc1cccc(C(=O)N2CCC(Nc3cccnn3)CC2)c1 | 94.09%
47 | Cc1nc(NCc2noc(C3CCCO3)n2)c2sccc2n1 (stereo not given) | 146.8%
48 | CN(C)S(=O)(=O)N1CC[C@]2(O)CCN(c3ncccn3)C[C@@H]2C1 | 8.402%
49 | CCNc1ncc(C(=O)N[C@H](C(N)=O)c2ccccc2)cn1 | 7.272%
50 | CC(C)=CCN1CCNC(=O)C1CC(=O)N1CCc2sccc2C1 (stereo not given) | 13%
51 | Cc1cc(CN(C)C2CCCN(Cc3noc(C)n3)C2)on1 (stereo not given) | 4.561%
52 | O=C(NCC(F)(F)F)C1CN(C(=O)c2cnccn2)C1 | -11.97%
53 | COc1cc(Br)cc(CNC2CCCNC2=O)c1O (stereo not given) | -10.61%
54 | CC(CCc1ccccc1)NC(=O)CNCCCN1CCOCC1.O=C(O)C(=O)O (stereo not given) | 7.217%
55 | Cc1cnn(C2CN(Cc3nc(-c4ccco4)no3)C2)c1 | -0.024%
